# Results from PubChem BioAssay (NCATS).
# Records with an inconclusive call do not appear. Where a call stands in place of a potency, no number is given. A number with no mark means an inactive call. Calls of active or inactive are those of the source. Calls come from the whole dose curve; as a rule, active = well fitted curve in the direction sought with a large enough effect; inconclusive = small, poorly fitted or top-dose-only effect, or another doubt; inactive = no such curve, though single readings can be large; an effect the other way counts as inactive or inconclusive.
# How the values were obtained:
# [1] = target: Aldehyde dehydrogenase, mitochondrial (Homo sapiens) (UniProt P05091); test: qHTS for Inhibitors of the Aldehyde Dehydrogenase Family (ALDH2) Primary screen (AID 2061308); details: ALDH2 enzyme inhibition qHTS, 1536-well; series mostly up to 56 µM; note: nearly all actives have a fitted effect of over 55% in size
# [2] = target: Retinaldehyde dehydrogenase 3 (Homo sapiens) (UniProt P47895); test: qHTS for Inhibitors of the Aldehyde Dehydrogenase Family (ALDH1A3) Primary screen (AID 2061315); details: ALDH inhibition qHTS; series mostly up to 56 µM
SMILES,Potency [1],Potency [2],"activity change, negative = inhibition [1]","activity change, negative = inhibition [2]"
CCC(=O)NC(c1ccc2c(c1)OCO2)c1cc(Cl)c2cccnc2c1O (stereo not drawn),inactive,inactive,,
c1ccc2sc(-c3csc4c3CCNC4)nc2c1,inactive,inactive,,
COc1ccc(CNc2ccc(-c3nc4ccccc4[nH]3)cc2)cc1OC,inactive,inactive,,
O=C(Cc1ccccc1)Nc1ncnc2c1C(c1ccccc1)c1c(ccc3ccccc13)O2 (stereo not drawn),inactive,inactive,,
Fc1ccc(Nc2nc(-c3ccnc(N4CCCCC4)c3)nc3ccccc23)cc1F,inactive,inactive,,
CCCn1c(C)nc2c(NCCCN(C)C)nc(C)nc21,inactive,inactive,,
Cc1cc(NS(=O)(=O)c2ccc(C(=O)NCc3ccc(Cl)c(Cl)c3)cc2)no1,inactive,inactive,,
Cc1cc(N[S+](=O)([O-])c2ccc3c(c2)CCC(=O)N3C)ccc1F,inactive,inactive,,
O=C(COC(=O)CNC(=O)c1ccccc1Cl)Nc1cc(C(F)(F)F)ccc1Cl,inactive,inactive,,
O=C(O)c1ccc(O)c2ncc(N3CCCC3)cc12,inactive,inactive,,
Cc1cc2c(s1)c1cnn(Cc3ccc(C(C)C)cc3)c(=O)c1n2C,inactive,inactive,,
CCOc1ccc(CCNC(=O)c2cc3sccc3n2CCN2CCOCC2)cc1OCC,inactive,inactive,,
COc1ccc2nc(-c3ccc(OC)c(OC)c3)sc2c1,inactive,inactive,,
CC(=O)Nc1ccc(S(=O)(=O)N2CCCN(S(=O)(=O)c3ccc4c(c3)OCCO4)CC2)cc1,inactive,inactive,,
Cc1cc(C)nc(NC(=S)N2CCN(c3cccc(Cl)c3Cl)CC2)c1,inactive,inactive,,
CC(C)(C)OC(=O)N1CCN(c2ccc(NCc3nnc(-c4ccc(C#N)cc4)o3)cc2)CC1,inactive,inactive,,
Cc1ccc(-c2cc(C(=O)Nc3ccc(C#N)cc3)c3ccccc3n2)cc1C,inactive,inactive,,
Cc1cc(C)nc(NC(=S)N2CCN(c3ccc(NS(C)(=O)=O)nn3)CC2)c1,inactive,inactive,,
Cc1cc(NS(=O)(=O)c2ccc(NC(=O)Cc3ccc(C)c(C)c3)cc2)no1,inactive,inactive,,
Nc1ccc(C(=O)Nc2ccc(-c3nc4ccccc4[nH]3)cc2)cc1Cl,inactive,inactive,,
c1cncc(CNc2ncnc3ccc(-c4ccc5c(c4)OCO5)cc23)c1,inactive,inactive,,

SMILES,Potency [1],Potency [2],"activity change, negative = inhibition [1]","activity change, negative = inhibition [2]"
COc1ccc2c(c1)Oc1nc(-c3ccc(C)s3)nc(SCC(=O)Nc3cccc(C(=O)O)c3)c1C2,inactive,inactive,,
O=C1CCCC2=C1C(c1[nH]ncc1Cl)N=C(Nc1ccn[nH]1)N2 (stereo not drawn),inactive,inactive,,
O=c1c2ccc([N+](=O)[O-])cc2nc2sc(Nc3ccc4c(c3)CCC4)nn12,inactive,inactive,,
Cn1c2ccsc2c2cnn(Cc3ccccc3F)c(=O)c21,inactive,inactive,,
N#Cc1ccc(OC2=NS(=O)(=O)c3ccccc32)cc1,inactive,inactive,,
CCOc1ccc(CCNC(=O)C2(c3ccccc3)CC2)cc1OCC,inactive,inactive,,
CC(C)CN1CCN(C(=O)COC(=O)c2ccc(S(C)(=O)=O)c([N+](=O)[O-])c2)CC1,inactive,inactive,,
C=CCNc1oc(-c2ccc(Cl)cc2)nc1C#N,inactive,inactive,,
CN1CCOc2cc(S(=O)(=O)N3CCN(S(=O)(=O)c4c(F)cccc4F)CC3)cnc21,inactive,inactive,,
COc1ccc(NC(=O)c2ccc(-c3nc4ccccc4[nH]3)cc2)cc1OC,inactive,inactive,,
O=C(Nc1ccc(-c2nc3ccccc3[nH]2)cc1)c1ccncc1,inactive,inactive,,
Cc1ccnc(NC(=S)N2CC3CN(c4ncc(C(F)(F)F)cc4Cl)CC3C2)c1 (stereo not drawn),inactive,inactive,,
C=C1C(=O)OC2C1CCC1(C)C(O)CCC(=C)C21 (stereo not drawn),inactive,inactive,,
Cc1cc2c(s1)c1cnn(Cc3c(F)ccc(C)c3F)c(=O)c1n2C,inactive,inactive,,
Nc1ccc(Cl)cc1C(=O)c1ccc[nH]1,inactive,inactive,,
COc1cccc(-c2ccc3ncnc(NCc4cccnc4)c3c2)c1,inactive,inactive,,
CC(=O)NC(c1cccs1)c1cc(F)c2cccnc2c1O (stereo not drawn),inactive,inactive,,
CC(C)(C)NC(=O)Nc1nnc(-c2ccncc2)s1,inactive,inactive,,
CCOC(=O)c1csc(NC(=O)c2ccncc2NS(=O)(=O)c2ccc(C)cc2)n1,inactive,inactive,,
CN1CCN(c2nnc(NC(=O)Nc3ccc(Cl)c(Cl)c3)s2)CC1,inactive,inactive,,
CCCCNc1nc(C)nc2c1nc(-c1ccccc1)n2CC1CCCN1CC (stereo not drawn),inactive,inactive,,

SMILES,Potency [1],Potency [2],"activity change, negative = inhibition [1]","activity change, negative = inhibition [2]"
O=C(CNC(=O)c1ccc2cc[nH]c2c1)OC(C(=O)Nc1cc(C(F)(F)F)ccc1Cl)c1ccccc1 (stereo not drawn),inactive,inactive,,
Cc1ccc(-c2cc(C(=O)Nc3ccc(S(N)(=O)=O)cc3)c3ccccc3n2)cc1C,inactive,inactive,,
CC(C)(C)OC(=O)Nc1ncnc2c1C(c1ccccc1)c1c(ccc3ccccc13)O2 (stereo not drawn),inactive,inactive,,
C/C(=C\c1ccsc1)C1Nc2cccc3cccc(c23)N1,inactive,inactive,,
CCOc1ccc(CCNC(=O)c2cc3sccc3n2Cc2ccccc2)cc1OCC,inactive,inactive,,
N[C@H](C(=O)Nc1ccc(Cl)cc1C(=O)c1ccc[nH]1)c1ccccc1,inactive,inactive,,
COc1cccc(C(=O)NC2CCN(C#N)CC2)c1,inactive,inactive,,
COc1ccccc1-c1nnc2n1N=C(c1ccc(OC(F)F)c(OCC3CC3)c1)CS2,inactive,inactive,,
Cc1nc(-c2ccc([S+](=O)([O-])N3CCN([S+](=O)([O-])c4c(F)cccc4F)CC3)s2)cs1,inactive,inactive,,
COC1CC(O[C@H]2CC[C@@]3(C)C(=CC[C@]4(O)C3[C@H](OC(C)=O)[C@@H](OC(=O)c3ccccc3)[C@]3(C)[C@@H](C(C)=O)CC[C@@]34O)C2)OC(C)C1OC1CC(OC)C(OC2CC(OC)C(OC3OC(C)C(OC4OC(CO)C(O)C(O)C4O)C(OC)C3O)C(C)O2)C(C)O1 (stereo partly drawn),,,8.46% [at 11.2 µM],2.23% [at 11.2 µM]
CC1CC(O)/C=C/C(O)/C=C\C(=O)O1 (stereo not drawn),inactive,inactive,,
COc1cccc(C2c3c(ncn(-c4ccc(NC(C)=O)cc4)c3=N)Oc3ccc4ccccc4c32)c1 (stereo not drawn),inactive,inactive,,
N#CC1=C(Nc2nc3ccccc3o2)OC2=C(C(=O)CCC2)C1c1[nH]ncc1Cl (stereo not drawn),inactive,inactive,,
O=c1[nH]cnc2c1ncn2[C@H]1CC[C@@H](CO)O1,inactive,inactive,,
O=C1CCCC2=C1C1(CCCC1)N=C(Nc1nc3cc(Br)ccc3o1)N2,inactive,inactive,,
C#CCOc1cc(C2=Nn3c(nnc3-c3ccc(OCC(C)=O)cc3)SC2)ccc1OC,inactive,inactive,,
N#Cc1ccc(NS(=O)(=O)c2ccc(NC(=O)Cc3ccc(Cl)c(Cl)c3)cc2)cc1,inactive,inactive,,
COc1cccc(-c2nnc3n2N=C(c2c(OC)cccc2OC)CS3)c1OC,inactive,inactive,,
COc1cccc(CNc2ccc(S(=O)(=O)Nc3cc(C)on3)cc2)c1O,inactive,inactive,,
O=C(Nc1nc(-c2ccccc2)cs1)c1ccncc1NS(=O)(=O)c1ccc(F)cc1Cl,inactive,inactive,,
O=C(/C=C/c1ccccc1Cl)Nc1cccc([S+](=O)([O-])Nc2ccccc2F)c1,inactive,inactive,,

SMILES,Potency [1],Potency [2],"activity change, negative = inhibition [1]","activity change, negative = inhibition [2]"
CN1CCN(c2cc(-c3nc(Nc4ccc(F)c(F)c4)c4ccccc4n3)ccn2)CC1,inactive,inactive,,
COc1ccc(CSc2nc3ncc(Br)cc3[nH]2)cc1F,inactive,inactive,,
Cn1c2cc(C=O)sc2c2cnn(Cc3ccccc3F)c(=O)c21,inactive,inactive,,
O=C(Nc1ccc(Cl)c(Cl)c1)N1CCN(c2ccncc2)CC1,inactive,inactive,,
Cc1cc2c(s1)c1cnn(Cc3c(F)cccc3Cl)c(=O)c1n2C,inactive,inactive,,
O=C(COC(=O)CNC(=O)c1ccccc1)Nc1cc(C(F)(F)F)ccc1Cl,inactive,inactive,,
Cn1c2cc(B(O)O)sc2c2cnn(Cc3c(F)cccc3F)c(=O)c21,inactive,inactive,,
CC1OC2O[C@H]3[C@@H](OCC(O)[C@H]3O)OC(=O)C34CCC(C)(C)CC3C3=CCC5C6(C)CC(O)C(OC7OC(CO)C(O)C(O)C7O[C@@H]7OC[C@H](OC(=O)CC(C)(O)CC(=O)OC1C(OC1OCC(O)C(O)C1O)C2O)[C@@H](O)[C@H]7O)C(C)(CO)C6CCC5(C)C3(C)CC4 (stereo partly drawn),inactive,inactive,,
N#Cc1nc(Nc2cc(F)cc(F)c2)c2ncn(CCCO)c2n1,inactive,inactive,,
CSc1cnc(-c2ccccc2C(C)C)nc1NCc1ccc(-c2cccnc2)cc1,inactive,inactive,,
O=[N+]([O-])c1cccc(CNc2ccc(S(=O)(=O)Nc3nccs3)cc2)c1O,inactive,inactive,,
Fc1cnc(-c2ccccc2C(F)F)nc1NCc1ccc(-n2ccnn2)cc1,inactive,inactive,,
Cc1cc(C)n2ncc(C(=O)NCc3ccccc3)c2n1,inactive,inactive,,
Cc1cc(NC(=O)Nc2nnc(-c3ccncc3)s2)ccc1F,inactive,inactive,,
COc1ccc(-n2cnc3c(c2=N)C(c2cccc(OC)c2)c2c(ccc4ccccc24)O3)cc1 (stereo not drawn),inactive,inactive,,
C/C=C/c1ccc2c(c1)[C@@H](C)[C@H](c1ccc(O)cc1)O2,inactive,inactive,,
COc1cccc(NS(=O)(=O)c2ccc(NCc3cccc(OC)c3O)cc2)c1,inactive,inactive,,
Cn1c(=O)c2c(nc(CN3CCN(C(=O)C4CC4)CC3)n2Cc2ccccc2Cl)n(C)c1=O,inactive,inactive,,
CC(C)(C)Cc1nnc(NC(=O)CSc2ccccc2)s1,inactive,inactive,,
Brc1ccc(-c2csc(N3CCOCC3)n2)cc1,inactive,inactive,,
COc1cccc(NC(=S)N2CCN(c3ccc(Cl)cc3Cl)CC2)n1,inactive,inactive,,
